Laboratory results as given in PubChem BioAssay AID743446 (Broad Institute, 2014).
Entries with a potency or affinity are not part of this list. A number with no mark means an inactive call. How the calls were made is not given here.

Assay: HEK293 cell cytotoxicity, dose response, cytotoxicity control, plate reader, cherry-picked samples (AID 743446)
Conditions: hits give low values; at 26 µM unless noted

Compound | max activity
C[C@H]1CN([C@@H](C)CO)C(=O)c2cc(NC(=O)Nc3ccccc3)ccc2O[C@H]1CN(C)Cc1ccc(-c2ccccc2)cc1 | 25.6% [at 0.1 µM]
COc1ccc(C(=O)Nc2nnc(SCC(=O)NCc3ccco3)s2)c(OC)c1 | 15%
Cc1ccc(-c2nc(-c3ccncc3)no2)cc1C | -14.8%
C[C@@H]1CN([C@@H](C)CO)C(=O)c2cccc(NC(=O)c3ccc(-c4nccs4)cc3)c2O[C@@H]1CN(C)C(=O)Nc1ccc(C(F)(F)F)cc1 | -9.8%
COc1cc(SC)ccc1C(=O)Nc1ccc(Cl)cn1 | 19.7% [at 3 µM]
O=C(CN1C(=O)c2ccccc2S1(=O)=O)c1ccc(F)c(F)c1 | 11.6%
COC(=O)c1c(N)sc(C(=O)NCCc2ccccc2)c1C | 16.2% [at 3 µM]
O=C(Nc1nc2ccccc2[nH]1)c1ccc(Cl)cc1 | 71.5% [at 0.8 µM]
CCCCC(=O)N(C)c1c(C)nc2ccc(C(=O)N3CCCCC3)cn12 | -12.7% [at 12 µM]
C[C@@H]1CN([C@@H](C)CO)S(=O)(=O)c2ccc(C3=CCCC3)cc2O[C@H]1CN(C)C(=O)c1ccccc1 | 11.7% [at 0.1 µM]
CO[C@H]1CN(C)C(=O)c2ccc(NC(=O)C3CC3)cc2OC[C@@H](C)N(C(=O)Cc2ccccn2)C[C@H]1C | 22% [at 1.6 µM]
COc1ccc(S(=O)(=O)Nc2ccc3c(c2)C(=O)N([C@@H](C)CO)C[C@@H](C)[C@H](CN(C)C(=O)Nc2cccc4ccccc24)OCCCC[C@H](C)O3)cc1 | 35.8% [at 12 µM]
COc1cccc(-c2cc(C(=O)N3CCCCCC3)no2)c1 | -9.64% [at 12 µM]
Cc1ccc2nc(-c3ccc(Br)cc3)cn2c1 | 0% [setting not given]
COCC#Cc1ccc2c(c1)O[C@H](CN(C)S(=O)(=O)c1cccc(F)c1)[C@@H](C)CN([C@H](C)CO)S2(=O)=O | 14.5% [at 0.195 µM]
O=C(c1cc(-c2ccc(Cl)cc2Cl)on1)N1CCCC1 | 9.97% [at 0.8 µM]
Cc1c(NC(=O)c2cccc(NC(=O)COc3ccccc3C#N)c2)c(=O)n(-c2ccccc2)n1C | -14.7% [at 3 µM]
CN1CCN(c2ccc(NC(=O)N3CCc4ccccc43)cc2)CC1 | 17.5% [at 1.6 µM]
CCOc1ccc(-c2cnc3ccccc3n2)cc1 | 16.5% [at 0.38 µM]
O=C(NCc1ccco1)c1cc(NS(=O)(=O)c2cccc([N+](=O)[O-])c2)ccc1O | 40.6% [at 0.38 µM]
CCCNC(=O)N1[C@H](C#N)[C@H](c2ccc(C#Cc3ccc(F)cc3)cc2)[C@H]1CO | -37%
C[C@H](CO)N1C[C@H](C)[C@H](CN(C)C(=O)Nc2ccc3c(c2)OCO3)OCCCC[C@H](C)Oc2ccc(NC(=O)C3CCCCC3)cc2C1=O | 17.6%
C[C@H](CO)N1C[C@H](C)[C@H](CN(C)C(=O)Nc2ccc(C(F)(F)F)cc2)OCCCC[C@H](C)Oc2ccc(NC(=O)NC3CCCCC3)cc2C1=O | 66%
Cn1cnc(S(=O)(=O)N2C[C@@H](O)COC[C@H]3O[C@H](CC(=O)NC4CCCC4)CC[C@@H]32)c1 | 13.5% [at 0.38 µM]
N#C[C@@H]1[C@H](c2ccc(C#Cc3ccccc3F)cc2)[C@@H](CO)N1C(=O)C1CCCC1 | -15.6%
Cc1cc(C)n2c(Nc3ccc4c(c3)OCCO4)c(-c3cc4ccccc4o3)nc2n1 | 52.8%
